G9a inh: qHTS Assay for Inhibitors of Histone Lysine Methyltransferase G9a | AID 504332, 2011 | Potency, µM (series often up to 102 µM), without a hit: at the highest dose activity, negative = inhibition, most hits filed as inhibitors | 350,000 compounds, 8.8% hits | G9a H3K9 monomethylation, AlphaScreen, 2 h; further: potency means the concentration at half of the fitted maximal effect; nearly all actives have a fitted effect of over 75% in size
Target sequence (Q96KQ7 913-1193 limits assumed): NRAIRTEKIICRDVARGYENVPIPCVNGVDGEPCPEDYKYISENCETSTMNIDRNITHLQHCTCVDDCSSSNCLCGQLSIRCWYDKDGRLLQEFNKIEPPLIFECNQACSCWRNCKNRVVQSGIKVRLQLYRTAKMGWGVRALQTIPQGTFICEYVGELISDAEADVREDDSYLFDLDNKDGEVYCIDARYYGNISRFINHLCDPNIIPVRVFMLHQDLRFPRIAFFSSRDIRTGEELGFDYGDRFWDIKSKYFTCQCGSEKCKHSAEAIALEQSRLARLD
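Readings reflect AlphaScreen signal from monomethyl-H3K9 antibody detection. HMT at 20 nM; substrate b-H3K9 500 nM; cofactor SAM 20 uM; 2 h RT reaction; compounds tested as titrations in qHTS with 15 min preincubation.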
Sfp PPTase inh: qHTS Assay for Inhibitors of Bacillus subtilis Sfp phosphopantetheinyl transferase (PPTase). 4'-phosphopantetheinyl transferase ffp (Bacillus subtilis), Q9F4F7. Biochemical Sfp PPTase activity, qHTS. Potency, µM, for inactives: largest response in the series, negative = inhibition, usual class: inhibitors. 310,000 compounds, 3.5% hits. AID 1490, 2009;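 further: the enzyme is Sfp with the accession as filed and its product quenches rhodamine fluorescence; potency means the concentration at half of the fitted maximal effect; 0% = enzyme reaction without inhibitor and -100% = no enzyme wells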
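Step 1, compound plus 15 nM Sfp-PPTase, 15 min, room temperature. Step 2, add rhodamine-CoA (5 uM) and BHQ-2-YbbR (12.5 uM). Step 3, read 525/598 nm fluorescence at 0 and 30 min.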
MmCpn inh: Inhibitors of TCP-1 ring complex (TRiC) of Methanococcus maripaludis (MmCpn): qHTS; purified Mm-Cpn ATPase, ADP Transcreener TR-FRET; Chaperonin Mm-Cpn (Methanococcus maripaludis); Potency, µM (titrated, usually from 76.9 µM), for inactives: at the top dose activity, negative = inhibition, hits mostly inhibitors; 330,000 compounds, 0.031% hits; further: potency means the concentration at half of the fitted maximal effect; nearly all actives have a fitted effect of over 80% in size
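Quantitative HTS used 25 nM Mm-CPN and 10 uM ATP in magnesium/KCl Tris buffer, pH 7.4, with 1 mM DTT. Hydrolysis ran 30 min at 37°C; ADP was read by HTRF.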
CCT chaperon mod: High-Throughput Screening for Modulators of Cytosolic Chaperonin Activity; activity change, % (no concentration beside the values), hits read low; purified chaperonin ATPase assay, HTRF ADP detection, 30 min; 360,000 compounds, 0.3% hits; AID 651819, 2012; in the data active means activity change below about -30%
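TRiC (40 or 20 nM final, by batch activity) in 30 mM Tris pH 7.4, 100 mM KCl, 5 mM MgCl2, 1 mM DTT was treated with compound at 76 uM single dose, then 10 uM ATP, 30 min at 37 °C. ADP was read by HTRF Transcreener.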
PLK1 PBD block: qHTS for Inhibitors of PLK1-PDB (polo-like kinase 1 - polo-box domain): Primary Screen. Serine/threonine-protein kinase PLK1 (Homo sapiens), P53350. Plk1 PBD binding of FITC phosphopeptide, fluorescence polarization. Potency, µM, inactives show max response, negative = inhibition, hits mostly inhibitors. 360,000 compounds, 2.8% hits. AID 720504, 2013; further: potency means the concentration at half of the fitted maximal effect; series mostly up to about 57 µM; nearly all actives have a fitted effect of over 65% in size
VDR inh: Inhibitors of the vitamin D receptor (VDR): qHTS; Potency, µM, for inactives: max response, negative = inhibition, most hits filed as inhibitors; VDR-SRC2-3 peptide fluorescence polarization, 2 h; 400,000 compounds, 0.93% hits; further: potency means the concentration at half of the fitted maximal effect
Target sequence (P11473 whole entry, looked up): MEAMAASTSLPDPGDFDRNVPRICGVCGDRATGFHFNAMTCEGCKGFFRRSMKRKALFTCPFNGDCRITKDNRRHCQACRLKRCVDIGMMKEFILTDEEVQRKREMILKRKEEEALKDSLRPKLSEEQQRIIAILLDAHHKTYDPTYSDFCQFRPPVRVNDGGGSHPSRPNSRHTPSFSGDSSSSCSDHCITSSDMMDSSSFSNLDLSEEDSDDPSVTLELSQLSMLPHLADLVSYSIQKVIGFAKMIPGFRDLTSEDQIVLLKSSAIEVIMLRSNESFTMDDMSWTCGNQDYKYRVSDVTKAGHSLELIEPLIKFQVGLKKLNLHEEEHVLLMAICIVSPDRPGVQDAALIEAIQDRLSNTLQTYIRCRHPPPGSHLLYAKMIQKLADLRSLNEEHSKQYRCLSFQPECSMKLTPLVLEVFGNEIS
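After 23 nl compound addition and a short centrifugation, plates sat for 2 hours at ambient temperature; polarization of fluorescence then indicated loss of VDR binding to peptide SRC2-3.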
* marks the source's active call; other numbers are inactive results; ? = inconclusive; . = not tested or not shown; ! = a repeat was not active; [ ] = dose if it differs, or a comment. Shown are actives, neighbours in structure and some others; about 10% of the full set was active somewhere. Unless noted, the call rests on the fitted dose curve; in most records, active means well fitted curve in the direction sought with a large enough effect; inconclusive means small, poorly fitted or top-dose-only effect, or another doubt; inactive means no such curve, though single readings can be large; an effect the other way counts as inactive or inconclusive. Unless noted, on the % scale 0 is the no-effect control and ±100 the full control effect.

SMILES	G9a inh	Sfp PPTase inh	MmCpn inh	CCT chaperon mod	PLK1 PBD block	VDR inh
CCc1ccc(CN2CCN(C(=O)Cc3ccccc3)CC2)cc1	22.4µM*	?	-1.1%	1.5	3.6%	-8.3%
COc1ccc(Cc2c(O)[nH]c(=S)[nH]c2=O)cc1	7.94µM*	56.2µM*	-0.7%	2.2	26.7µM*	-14.2%
O=C(O)c1cc([N+](=O)[O-])cc([N+](=O)[O-])c1O	.	2.9%	.	.	.	1.8%
CC(=O)OC1CC[C@]2(C)C(CCC3C2CC[C@]2(C)C(C4=CC(=O)OC4)C(OC(C)=O)CC32O)C1 (some centres not stated)	-0.9%[2.33 µM]	-9.4%	.	.	.	12.7%
CSc1ccc(CN2CCN(C(=O)Cc3ccccc3)CC2)cc1	.	.	.	-1.2	-12.7%	-8.5%
O=C(Cc1ccccc1)N1CCN(Cc2cccnc2)CC1	6.31µM*	79.4µM*	-1.0%	-2.2	-6.4%	-1.4%
Cn1c(O)c(C=NC(CC(N)=O)C(=O)O)c(=O)n(C)c1=O (configuration not stated)	?	14.8%	-7.2%	.	.	.
CC(=O)N1CCN(c2ccc([N+](=O)[O-])cc2C=C2C(=O)NC(=O)NC2=O)CC1	39.8µM*	-11.7%	-0.2%	-1.5	?	5.6%
Cc1ccc(-n2c(O)c(C=NC3CCCC3)c(=O)[nH]c2=O)c(C)c1	-10.1%[59 µM]	2.4%	-8.4%	0.7	1.2%	-10.9%
CC(C)(C#N)O[C@H]1OC(CO)C(O)C(O)C1O (some centres not stated)	.	13.6%	.	.	.	4.1%
O=C(O)c1ccc(Cl)nc1	3.3%[59 µM]	7.2%	-0.6%	-0.4	18.9µM*	-2.2%
CN1C(=O)/C(=C/C=C/c2ccco2)C(=O)NC1=S	2.82µM*	12.6µM*	-2.6%	-2.6	?	?
Cc1cc(/C=C2\C(=O)NC(=O)N(Cc3ccccc3Cl)C2=O)c(C)n1-c1ccc(C(=O)O)cc1	25.1µM*	-14.8%	2.0%	0.7	10.6µM*	?
O=C(Nc1ccc(Cl)cc1)O/N=C(\c1ccccc1)c1ccccn1	?	39.8µM*	1.2%	-3.7	?	5.7%
COc1ccc(OC)c(-n2c(O)c(/C=C3\C=Nc4ccccc43)c(=O)[nH]c2=O)c1	-17.2%	50.1µM*	-1.0%	0.2	9.47µM*	-23.8%
CC[C@H](C)C(=O)O[C@@H]1[C@H](O)[C@@H]2[C@H](CN3C[C@@H](C)CC[C@@H]3[C@@]2(C)O)[C@@H]2C[C@@]34O[C@@]5(O)[C@@H](OC(=O)[C@](C)(O)CC)CC[C@@]3(C)[C@H]5[C@H](OC(C)=O)[C@@H](OC(C)=O)[C@H]4[C@]12O	25.6%[21.5 µM]	16.7%	.	.	.	-1.5%
CCC(C)C(=O)OC1C[C@@]2(C)C(c3ccoc3)OC(=O)CC23OC2(C)OC34C(OC(=O)C(C)C)[C@]3(O)C(OC(=O)C5(C)OC5C)[C@]5(C)CC3(O)[C@](C)(C5CC(=O)OC)C14O2 (some centres not stated)	-44.8%[2.33 µM]	16.7%	.	.	.	-2.8%
CCN1CCN(Cc2cc(Br)ccc2O)CC1	?	2.2%	1.0%	2.0	-2.2%	-8.0%
CON(C)C(=O)Nc1ccc(Cl)cc1	-42.5%[59 µM]	-6.7%	1.1%	-0.1	-8.4%	-4.6%
Cc1ncc(C[n+]2csc(CCOP(=O)(O)O)c2C)c(N)n1	?	13.9%	.	.	.	2.5%
Cc1cccc(C)c1NC(=O)CN1CCCC1	-2.8%[12.7 µM]	11.3%	.	-0.5	-10.9%	-2.3%
CNC(C)C1CC[C@H](N)[C@@H](OC2C(N)C[C@H](N)[C@@H](OC3OC[C@](C)(O)C(NC)[C@H]3O)C2O)O1 (some centres not stated)	-10.6%[2.33 µM]	0.5%	.	.	.	-0.4%
Cc1cc(/C=C2\C(=O)NC(=O)N(Cc3ccco3)C2=O)c(C)n1-c1ccc(C(=O)O)cc1	50.1µM*	5.8%	1.4%	-2.0	?	9.4%
O=c1[nH]c(O)c(C=NC2CCCCC2)c(=O)[nH]1	-5.6%	13.1%	-1.4%	0.5	-1.0%	-9.0%
N#Cc1ccc(CN2CCC3(CC2)CCN(C(=O)Oc2ccccc2)CC3)cc1	2.3%[12.7 µM]	7.1%	.	.	.	2.0%
SMILES	G9a inh	Sfp PPTase inh	MmCpn inh	CCT chaperon mod	PLK1 PBD block	VDR inh
O=C1NC(=O)c2c1c1c3ccccc3n3c1c1c2c2ccccc2n1C1CCC3O1	.	1.6%	.	.	.	2.6%
CC(C)C(OC(=O)c1ccco1)C(=O)NCc1ccco1 (configuration not stated)	0.4%[59 µM]	1.6%	.	-3.1	26.7µM*	-27.5%
CC(N)(COP(=O)(O)Oc1ccccc1)C(=O)O (configuration not stated)	26.5%[59 µM]	?	.	.	.	22.9%
Cc1ccc(C(=O)N[C@@H](C)CN2C3=NC[C@H](Cc4ccccc4)N3C[C@H]2Cc2ccc(O)cc2)cc1Br	.	56.2µM*	2.9%	-2.4	-13.7%	-6.4%
CCOC(=O)N(C)C(=O)CSP(=S)(OCC)OCC	.	?	.	.	.	50.1µM*
C[C@@H](NC(=O)[C@@H](N)Cc1ccc(O)cc1)C(=O)NCC(=O)N(C)[C@@H](Cc1ccccc1)C(=O)NCCO	.	1.9%	.	.	.	13.0%
CCOc1ccc(C=C2C(=O)NC(=S)NC2=O)cc1OCC	.	.	.	-18.2	8.44µM*	28.2µM*
Cc1ccccc1-c1nc(CN2C(=O)CN=C(c3ccccc3)c3ccccc32)c(C)o1	?	.	.	.	.	9.1%
Cc1c(C=C2C(=O)N(C)C(=S)N(C)C2=O)c2ccccc2n1CC(=O)NCC1CCCO1 (configuration not stated)	14.1µM*	50.1µM*	?	-0.5	2.67µM*	?
CCCCCCCCCC[n+]1cccc([C@@H]2CCCN2C)c1	.	56.2µM*	.	.	.	-22.2%
Cc1ccc(N2C(=O)NC(=O)/C(=C\C=C\c3ccco3)C2=O)cc1	35.5µM*	?	-3.4%	-3.4	1.89µM*	?
CCCN1CCCC2Cc3nc(N)ncc3CC21 (configuration not stated)	-7.3%[59 µM]	19.1%	.	.	.	-0.5%
CN1CCN(c2oc(-c3ccc(COc4ccccc4)o3)nc2C#N)CC1	15.8µM*	.	.	.	.	-7.8%
CN1CCCC1C(O)(c1ccccc1)c1ccccc1 (configuration not stated)	.	.	.	-1.2	-7.1%	2.6%
Cc1ccc(N2C(=O)NC(=O)/C(=C\C=C\c3ccco3)C2=O)cc1C	10µM*	-70.8%	0.6%	-2.2	1.5µM*	?
C[C@@H]1C[C@H](C)C[C@H](C)[C@@H](O)CC(=O)O[C@H]([C@H]2CCC[C@H]2C(=O)O)C/C=C/C=C(/C#N)[C@H](O)[C@@H](C)C1	.	4.9%	.	.	.	?
C=C1C(=O)O[C@@H]2C[C@@H](C)[C@@H]3C=CC(=O)[C@@]3(C)[C@@H](OC(=O)CC(=O)O[C@H]3[C@@H]4C(=C)C(=O)O[C@@H]4C[C@@H](C)[C@@H]4C=CC(=O)[C@]43C)[C@H]12	?	22.4µM*	-6.8%	0.6	?	17.8µM*
COc1cc(-c2nc3ccc(Cl)cn3c2Nc2ccc3c(c2)OCCO3)ccc1O	12.6µM*	.	.	.	.	-1.5%
